Bioassay records (PubChem)
Only some compounds are listed: those with a hit (about 11% of all), similar ones and a draw of the others.
AmpC no deterg – blocks E. coli AmpC beta-lactamase in detergent-free assay | Potency, µM (top dose mostly 57.1 µM), without a hit: top-dose activity change, negative = inhibition, actives largely listed as inhibitors | AID 485341 | 330,000 tested, 0.52% active | AmpC nitrocefin hydrolysis, absorbance 480 nm, 0.0001% Triton | P00811;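 further: plate controls were no compound for no effect and no enzyme for full effect; nearly all actives have a fitted effect of over 20% in size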
Target sequence (P00811 whole entry, looked up): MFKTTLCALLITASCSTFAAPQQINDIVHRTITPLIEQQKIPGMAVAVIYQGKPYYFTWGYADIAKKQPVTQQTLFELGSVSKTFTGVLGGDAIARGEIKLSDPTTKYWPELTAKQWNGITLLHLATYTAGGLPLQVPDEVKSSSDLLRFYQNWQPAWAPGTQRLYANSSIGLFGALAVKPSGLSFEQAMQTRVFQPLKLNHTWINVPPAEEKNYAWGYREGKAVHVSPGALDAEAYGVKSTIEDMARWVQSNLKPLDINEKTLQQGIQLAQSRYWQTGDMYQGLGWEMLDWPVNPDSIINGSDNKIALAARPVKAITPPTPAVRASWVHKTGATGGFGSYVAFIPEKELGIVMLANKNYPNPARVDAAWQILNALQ
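AmpC (5.3 nM in the dispensed reagent) in 20 mM phosphate pH 7.0 with 0.01% (detergent screen) or 0.0001% Triton X-100 was preincubated with compounds for 15 min at room temperature. Nitrocefin was then added from an 800 uM solution, and hydrolysis was followed at 480 nm.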
AMA1 RON2 block – AMA1-RON2 (P. falciparum) interaction inhibition. AlphaScreen AMA1-biotinylated RON2 peptide binding. Potency, µM (series often up to 58.2 µM), inactives show at the highest dose activity change, negative = inhibition, most hits filed as inhibitors. 360,000 tested, 0.2% active. AID 720542;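 further: 0% = vehicle wells and -100% = peptide control; nearly all actives have a fitted effect of over 45% in size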
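AMA1 (3D7) with his tag at 25 nM final met compounds first, then biotinylated RON2 peptide at 25 nM; detection used donor plus acceptor beads, 10 µg/mL apiece, read by AlphaScreen after 30 min at room temperature.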
AmpC detergent – blocks E. coli AmpC beta-lactamase in detergent assay. AmpC hydrolysis of nitrocefin, absorbance 480 nm, 0.01% Triton. 370,000 tested, 0.041% active. Potency, µM (series often up to 114 µM), for inactives: top-dose activity change, negative = inhibition, hits mostly inhibitors. AID 485294. P00811;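 further: 0% = no-compound wells and -100% = no-enzyme wells; nearly all actives have a fitted effect of over 25% in size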
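20 mM phosphate pH 7.0 + 0.01% (detergent screen) or 0.0001% Triton X-100; 5.3 nM AmpC reagent; cpd preinc 15 min RT; nitrocefin (800 uM stock) to start; A480 q20 s × 4 min; Activity was normalised to no-enzyme and no-compound control wells.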
Pf growth 96h – P. falciparum growth inhibition at 96 hours | P. falciparum luciferase reporter growth, 96 h | Potency, µM (titrated, usually from 28.7 µM), for the others: at the highest dose activity change, negative = inhibition, hits mostly inhibitors | 320,000 tested, 6.9% active | AID 504834
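P. falciparum expressing integrated firefly luciferase grown in erythrocytes (2% hematocrit, 0.05% parasitemia final) with compounds for 96 hours at 37 C, 5% CO2. Growth inhibition read as loss of luminescence after adding luciferase detection reagent.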
Pf growth 48h – inhibits P. falciparum growth in the first generation, 48 h; P. falciparum luciferase growth in erythrocytes, 48 h; Potency, µM (doses to about 28.7 µM), for inactives: at the top dose activity change, negative = inhibition, most hits filed as inhibitors; AID 504832; 310,000 tested, 5.9% active
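Luminescence readout; reporter = integrated firefly luciferase in P. falciparum. RBC culture at 2% hematocrit, 0.1% parasitemia final, 37 C/5% CO2; decreased signal taken as growth inhibition.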
HCV inh – blocks hepatitis C virus; Huh7.5.1 HCVcc-Cre infection, luciferase reporter, 44 h; Potency, µM (titrated, usually from 41.8 µM), for inactives: at the top dose activity change, negative = inhibition, most hits filed as inhibitors; AID 651820; 340,000 tested, 3.4% active
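After 44 h co-culture of compound, cells and HCVcc-Cre (~0.5 moi), substrate is added for 15 min at room temperature and luciferase measured over 15 sec. Cells were seeded at 1,000/well and pre-cultured 4 h.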
The depositor's hits bear a star; ? = inconclusive; . = no result shown. The call rests on the fitted dose curve; in most records, active means well fitted curve in the direction sought with a large enough effect; inconclusive means small, poorly fitted or top-dose-only effect, or another doubt; inactive means no such curve, though single readings can be large; an effect the other way counts as inactive or inconclusive. Unless noted, on the % scale 0 is the no-effect control and ±100 the full control effect; potency means the concentration at half of the fitted maximal effect.

SMILES	AmpC no deterg	AMA1 RON2 block	AmpC detergent	Pf growth 96h	Pf growth 48h	HCV inh
O=C(Nc1ccccc1)c1sc2cc(C(F)(F)F)cnc2c1-c1cccs1	4.5µM*	2%	1%	.	?	-18%
CC1(C)Cc2c(sc(NC(=O)COc3ccccc3)c2C#N)C(C)(C)N1	-6%	21%	2%	3%	0%	13µM*
CCc1ccc(OC)c(S(=O)(=O)N2CCN(C(=O)c3ccco3)CC2)c1	23%	-2%	-6%	?	-2%	-4%
O=C(CN1CCN(Cc2ccccc2)C1=O)NCCCN1CCOCC1	-9%	3%	-3%	2.9µM*	.	11%
CC(=O)Nc1ccc(S(=O)(=O)Oc2cccc(N3C(=O)C4CC=CCC4C3=O)c2)cc1 (centres undefined)	10%	-8%	-7%	2.3µM*	.	-29%
Cc1c(NC(=O)CN2C(=O)c3ccc([N+](=O)[O-])cc3C2=O)c(=O)n(-c2ccccc2)n1C	-13%	9%	5%	27%	31%	16%
COC(=O)C1=C(c2ccc(-c3ccccc3)c(F)c2)C[C@@H]2CC[C@H]1N2C(=O)NC1CC1	162%	-3%	9%	2.9µM*	4.7µM*	10µM*
CCC(CC)C(=O)OCC(=O)Nc1ccc(S(=O)(=O)N2CCOCC2)cc1OC	28%	18%	-3%	31%	.	3%
Cc1nc2ccc(S(=O)(=O)N(CC(=O)Nc3ccc(Cl)cc3)Cc3ccccc3)cc2s1	.	.	2%	.	.	.
COc1cccc(C2N(c3ccc(Cl)cc3)C(=O)C3CCCN32)c1 (centres undefined)	8%	3%	-3%	5.2µM*	-3%	-3%
COc1ccccc1-c1nnc(SCC(=O)c2c(N)n(C3CC3)c(=O)[nH]c2=O)n1C	-13%	4%	-7%	12µM*	?	15%
CCOC(=O)c1c(-c2ccccc2)oc2ccc(OCC(O)CNCCN(C)C)cc12 (centres undefined)	203%	25%	-6%	?	2.1µM*	?
Cc1cc(/C=C2\NC(=O)N(Cc3ccc(Cl)cc3)C2=O)c(C)n1C	-20%	-3%	-1%	?	9.3µM*	-5%
CCc1ccc(C2Sc3ccccc3NC3=C2C(=O)c2ccccc23)cc1 (centres undefined)	.	.	1%	.	.	.
COc1ccc(Cn2c(C(=O)O)c(CNCc3ccc(SC)cc3)c3ccc(OC)cc32)cc1	.	.	-11%	.	.	.
Clc1ccc(N=NN2CCOCC2)cc1	-19%	-2%	?	26%	47%	5%
O=C(Nc1ccc(F)cc1)Nc1ccccc1N1CCCCC1	-56%	-1%	1%	?	?	11µM*
CN(C)c1ccc(C(CNC(=O)c2cccc(C(F)(F)F)c2)N2CCCC2)cc1 (centres undefined)	.	.	-7%	.	.	.
O=C(Nc1cc([N+](=O)[O-])ccc1N1CCCC1)c1cccs1	-29%	-3%	-1%	13µM*	?	?
CCc1c(C)sc2c1CCN(Cc1ccccc1)C2c1ccccc1 (centres undefined)	.	.	13%	.	.	.
COc1cccc(CN(C(=O)COc2ccc(C)cc2)C2CCS(=O)(=O)C2)c1 (centres undefined)	56%	-1%	-3%	22%	-4%	-6%
C[C@@H]1CC=C[C@H]2[C@H]1C(=O)N(Cc1ccccc1)[C@H]2c1ccc(C(F)(F)F)cc1	29%	6%	2%	?	?	?
O=C(COc1ccccc1Cl)Nc1ccc(Cl)cn1	-14%	13%	-16%	10µM*	188%	0%
Cc1cccc(NC(=O)c2cccc(N3C(=O)C4CCC(C)CC4C3=O)c2)c1C (centres undefined)	0%	-8%	-7%	38%	-29%	18%
COc1ccc(CCNC(=O)C2CCCN(S(=O)(=O)c3cnc[nH]3)C2)cc1OC (centres undefined)	-10%	6%	-9%	13µM*	.	13%
SMILES	AmpC no deterg	AMA1 RON2 block	AmpC detergent	Pf growth 96h	Pf growth 48h	HCV inh
CCCCOC(=O)CSC1=C(C#N)C(c2cccnc2)C(C(=O)OCC)=C(c2ccccc2)N1 (centres undefined)	47%	26%	?	?	?	-12%
CC(=O)N1CCN(c2ccc(NC(=O)C(c3ccccc3)c3ccccc3)cc2)CC1	173%	-4%	-5%	-23%	?	9%
COc1ccccc1-n1c(CNc2ccc(F)cc2)nnc1SCC(=O)Nc1cc(C)on1	-19%	3%	-2%	-30%	13µM*	-13%
COc1ccc(N2CCN(C(=O)CCc3c(C)nn(-c4ccc(N5CCCC5)nn4)c3C)CC2)cc1	.	.	-7%	.	.	.
CC(C)OC(=O)/C(=C/c1ccc(Br)cc1)NC(=O)c1ccco1	-16%	-29%	-5%	13µM*	10%	14%
O=C(CN1CCOCC1)NCCc1ccccc1	0%	0%	-6%	10µM*	8%	24%
CCOC(=O)C1C(C(=O)OC)=C(c2ccc(OC)cc2)c2ccccc2N1S(=O)(=O)C(F)(F)F (centres undefined)	54%	-4%	.	.	.	11µM*
Oc1ccc(-c2ccccc2)cc1CN1CCCCCC1	-24%	3%	1%	?	0.66µM*	-10%
O=C(Cn1cnc2c(nnn2-c2ccccc2)c1=O)N1CCCc2ccccc21	0%	16%	?	?	-11%	-12%
Cc1ccc(S(=O)(=O)NCC(c2ccc(N(C)C)cc2)N2CCCC2)cc1 (centres undefined)	.	.	12%	.	.	.
O=C(c1ccco1)N1CCN(c2ncccn2)CC1	-3%	7%	-10%	-11%	.	4%
Cc1cc(OCC(=O)Nc2sc3c(c2C#N)CC(C)(C)NC3(C)C)c(C(C)C)cc1Cl	16%	-3%	7%	7.4µM*	13µM*	3.2µM*
CC(=O)c1ccc(S(=O)(=O)N2CCN(c3nc(-c4cccnc4)nc4ccccc34)CC2)cc1	132%	-8%	5%	?	8.3µM*	?
CCOC(=O)C1CCN(c2ncnc3nc[nH]c23)CC1	-17%	1%	-7%	?	?	-5%
O=C(Nc1nc2n(n1)C(c1ccc(F)cc1)C=C(c1ccccc1)N2)c1ccco1 (centres undefined)	.	.	-6%	.	.	.
CC1(C)CC(=O)C2=C(C1)OC(N)=C(C#N)C2Cc1ccccc1 (centres undefined)	0.32µM*	2%	-3%	-18%	0%	-6%
Cc1ccccc1-n1c(O)c(C=Nc2ccc(N(C)C)cc2)c(=O)[nH]c1=O	-26%	?	6%	1.9µM*	2.6µM*	19%
